Only some compounds are listed: those with a hit (about 3% of all), similar ones and a draw of the others.
DRD3 antagonist: antagonists of human D3 dopamine receptor. 360,000 tested, 2.5% active. P35462. AID 652054. D3R cells, DiscoveRx beta-arrestin luminescence, antagonist mode; stronger effect = lower value. max response, negative = inhibition, %; in the data active = max response below about -50%; inconclusive = no clear call, values can overlap the other calls; note: % is set by controls: 0 for no effect and ±100 for the full control effect
Target sequence (P35462 whole entry, looked up): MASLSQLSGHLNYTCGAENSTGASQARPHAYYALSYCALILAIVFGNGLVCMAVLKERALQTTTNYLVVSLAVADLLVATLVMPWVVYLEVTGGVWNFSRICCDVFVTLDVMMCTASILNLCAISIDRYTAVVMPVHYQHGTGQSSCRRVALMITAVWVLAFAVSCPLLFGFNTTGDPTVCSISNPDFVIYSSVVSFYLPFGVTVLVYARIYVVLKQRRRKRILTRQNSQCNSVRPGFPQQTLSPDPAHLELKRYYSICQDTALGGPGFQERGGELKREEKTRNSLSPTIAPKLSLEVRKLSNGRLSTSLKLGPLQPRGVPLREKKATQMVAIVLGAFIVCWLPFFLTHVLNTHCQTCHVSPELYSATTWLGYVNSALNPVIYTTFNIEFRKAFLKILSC
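Cells expressing the human receptor were seeded at 1500 cells/well, incubated overnight at 37 degrees C in 5% CO2, then exposed to library compounds with dopamine controls for 90 minutes at 37 degrees C before luminescent detection.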
GRP78 ERSR act: induces the endoplasmic reticulum stress response in human glioma cells. U87-MG GRP78 promoter luciferase reporter, 16 h. Potency, µM, inactives show at the top dose activation, hits mostly activators. 420,000 tested, 0.02% active. AID 602332; note: potency is the fitted concentration of half-maximal effect; series mostly up to about 76 µM; % of control where 0% means no effect; nearly all actives have a fitted effect of over 35% in size
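Stably transfected U87-MG glioma cells carrying a GRP78-based luciferase sensor; 16 h compound incubation. Luminescence end-point read 10 min after Bright-Glo addition at room temperature.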
DRD3 agonist: agonists of human D3 dopamine receptor; P35462; D3R DiscoveRx beta-arrestin cells, luminescence, 90 min; max activation, %; 410,000 tested, 0.58% active; in the data active = max activation above about 30%; note: 0% is about no effect
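Cells at 1500/well, incubated overnight, then treated with pinned compounds (dopamine as control) for 90 min at 37 degrees C. DiscoveRx reagent added for 30 - 60 minutes at room temperature; luminescence read.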
Nrf2 ARE act: activates Nrf2 signaling | AREc32 ARE-luciferase reporter (MCF7-derived line), luminescence, 24 h | Potency, µM (highest dose often 46.1 µM), inactives show at the top dose activation, most hits filed as activators | 410,000 tested, 0.31% active; note: potency is the fitted concentration of half-maximal effect; % of control where 0% means no effect; nearly all actives have a fitted effect of over 65% in size
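Cells of the AREc32 ARE-luciferase line are plated in OPTI-MEM containing 5% FBS and left overnight at 37 deg C. Compounds are pinned in, incubation continues 24 hr, and firefly luciferase signal is then measured.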
The depositor's hits bear a star; u = inconclusive; x = no result shown; [ ] = dose if it differs, or a comment. Unless noted, calls come from the whole dose curve; as a rule, active = well fitted curve in the direction sought with a large enough effect; inconclusive = small, poorly fitted or top-dose-only effect, or another doubt; inactive = no such curve, though single readings can be large; an effect the other way counts as inactive or inconclusive.

SMILES	DRD3 antagonist	GRP78 ERSR act	DRD3 agonist	Nrf2 ARE act
CN(N=Cc1ccccc1O)c1ccc2ccccc2n1	-9	-2%	-6	4.5µM*
COc1ccc(C(CNC(=O)c2ccc(C)c(S(=O)(=O)N3CCCCC3)c2)N2CCCC2)cc1 (centres undefined)	-24	-5%	-22	0%
O=C(Nc1nnc(-c2ccccc2)s1)c1cc(S(=O)(=O)N2CCOCC2)c(Cl)cc1Cl	-70*	0%	3	0%
Cc1ccc(C(C)C)c(OCCN2CCc3ccccc3C2)c1	-67*	-3%	-34	2%
Cc1nc([N+](=O)[O-])cn1-c1ccc([N+](=O)[O-])cc1	x	-3%	9	x
O=C(CSC1CCCCC1)N1CCN(c2ccccc2)CC1	-12	4%	1	2%
Cc1cc(C)n2cc(CSc3nc4cc(Cl)ccc4o3)nc2n1	-51*	-1%	-1	3%
O=C(Nc1ccc(C(F)(F)F)cc1Cl)c1ccc(Cn2cc(Br)cn2)o1	-75*	6%	-1	0%
O=C(CC1SC(N2CCCC2)=NC1=O)Nc1ccc(C(=O)Nc2ncccc2O)cc1 (centres undefined)	9	u	-7	16µM*
CCN(CC)c1ccc(/C=N/n2c(-c3ccccc3Br)n[nH]c2=S)cc1	-71*	-3%	-34	1%
Cc1cccc(C)c1Cn1c(C)c(C(=O)NCCC#N)sc1=O	1	-1%	6	0%
CSCC[C@H](NC(=O)[C@@H](Cc1ccc(O[S+](=O)([O-])O)cc1)NC(=O)[C@H](N)CC(=O)O)C(=O)NCC(=O)N[C@@H](Cc1c[nH]c2ccccc12)C(=O)N[C@H](CCSC)C(=O)N[C@H](CC(=O)O)C(=O)N[C@@H](Cc1ccccc1)C(N)=O	x	-4%	x	x
COc1ccc2sc(-c3ccc(S(C)(=O)=O)cc3)c(C#CCO)c2c1	30	-7%	3	-5%
COc1ccc(NC(=O)c2cc(-c3ccccc3)nc3c2c(C)nn3-c2ccccc2)c(OC)c1	33	-4%	2	0%
Cc1cnc(C)c(-c2cc(F)cc3c2OC(CNC(=O)CN2CCCC2)C3)n1 (centres undefined)	x	0%	x	x
O=C(N/N=C/C(Br)=C/c1ccccc1)C(O)c1ccccc1 (centres undefined)	1	5%	5	11µM*
C[C@H](/C=C/[C@H](C)C(C)(C)O)[C@H]1CC[C@H]2/C(=C/C=C3C[C@@H](O)C[C@H](O)C3)CCC[C@]12C	x	-3%	7	x
CCc1cc(S(=O)(=O)O)c2cc(C(C)C)cccc1-2	x	-3%	-18	x
Nc1nc2ccccc2cc1-c1cccs1	4	8%	4	4%
O=[N+]([O-])c1cccc(CN2CCN(Cc3ccco3)CC2)c1	-75*	-2%	-23	0%
CCOC(=O)CSc1nc(-c2ccc(C)cc2C)cc(-c2ccccc2)c1C#N	x	-2%	3	0%
c1cncc(OC2CCN(Cc3ccc4c(c3)CN(Cc3nc5ccccc5s3)CCO4)CC2)c1	x	-3%	x	x
Cc1ccc(CNC(=O)c2ccc(N3CCC4(CC3)CC(c3ccccc3)=NO4)c([N+](=O)[O-])c2)cc1	-61*	-2%	-5	3%
CCCc1nc2ccc(Br)cn2c1Cc1ccccc1OC	-19	-5%	78*	0%
COc1cccc(CNC(=O)CCC2CCCN(Cc3cc4ccccc4o3)C2)c1 (centres undefined)	-71*	-1%	-15	5%
SMILES	DRD3 antagonist	GRP78 ERSR act	DRD3 agonist	Nrf2 ARE act
CN(C)CCCSc1nc2ccccc2s1	-82*	3%	-25	-1%
CCC1CCCCN1C/C=C/c1ccccc1[N+](=O)[O-] (centres undefined)	-55*	-2%	-27	0%
O=C(/C=C/c1cccs1)NC(=S)NNC(=O)Cc1cccs1	-80*	3%	4	7%
CS(=O)(=O)N1CCCCC1c1cc(C(=O)NCc2ccc(F)cc2)no1 (centres undefined)	-88*	-2%	-13	0%
Nc1nonc1-c1noc(-c2ccccc2)n1	-63*	2%	-4	7%
Cc1ncc2c(c1CNC(=O)c1ccccc1F)CCN(C(=O)c1[nH]c3ccc(Cl)cc3c1C)C2	x	-4%	x	x
CCOC(=O)Cc1csc(NC(=S)NC(=O)CC(C)C)n1	-11	-4%	0	0%
COc1cc2c(cc1OC)CN(CCOc1ccc(Br)cc1)CC2	-100*	-5%	-2	4%
COc1ccc(CCNC(=O)c2cc3cc(Cl)ccc3nc2N)cc1OC	-7	x	51*	3%
Cc1cc(C)c(S(=O)(=O)N2CCN(C(=O)c3c(C)nn(-c4ccccc4)c3Cl)CC2)c(C)c1	5	-5%	4	0%
CCOC(=O)Cn1cccc1-c1nc(-c2ccc(OC)cc2)c(-c2ccc(OC)cc2)s1	x	-2%	1	x
Cc1ccc(C)c(NC(=O)CSc2nnc(-c3ccncc3)n2N)c1	-70*	-2%	-3	0%
c1ccc(OCCOCCN2CCc3ccccc3C2)cc1	-111*	-3%	-18	0%
CCOC(=O)C1(CC2CCCCO2)CCN(Cc2ccc(OC)cc2F)CC1 (centres undefined)	-67*	-3%	-12	0%
CCC(=O)O[C@@H]1CC(=O)O[C@H](C)C/C=C/C=C/[C@H](O)[C@H](C)C[C@H](CC=O)[C@H](O[C@@H]2O[C@H](C)[C@@H](O[C@H]3C[C@@](C)(O)[C@@H](OC(=O)CC)[C@H](C)O3)[C@H](N(C)C)[C@H]2O)[C@H]1OC	x	x	7	x
COc1ccc(/C=C/C(=O)c2c(C)nc3ccccn23)cc1	16	7%	38*	0%
OCC(O)COc1ccc(Cl)cc1 (centres undefined)	x	-3%	5	x
CCSc1ncc(Cl)c(C(=O)Nc2sc3c(c2C(=O)NCCOC)CCCC3)n1	x	-1%	x	x
O=C(C[n+]1ccccc1)N/N=C/c1ccccc1F	1	-3%	5	0%
OC(c1ccccc1)c1nc(-c2cccc(F)c2)cs1 (centres undefined)	-55*	-1%	-8	5%
Cc1nc(N2CCN(Cc3ccccc3)CC2)nc2c1C(=O)CCC2	-15	-5%	-3	0%
C[C@@H](NC(=O)c1coc(=O)c(Br)c1)c1ccccc1	-16	-17%	-8	11µM*
Cc1sc2ccccc2[n+]1CCc1ccccc1	x	2%	x	x
COc1cccc(C(c2nnnn2-c2c(C)cccc2C)N2CCN(C/C=C/c3ccccc3)CC2)c1OC (centres undefined)	-121*	-3%	-24	6%
C/C(=N\NS(=O)(=O)c1ccc(C)c([N+](=O)[O-])c1)c1cc2ccccc2o1	-70*	-2%	-8	0%
O=C(O)c1ccc2c(=O)n3c(nc2c1)/C(=C/c1ccc(C(F)(F)F)cc1)CC3	-5	-2%	2	6%
Fc1ccccc1CN1CCC(Cc2ccccc2)CC1	-79*	0%	-16	2%
